# Measured values as given in PubChem BioAssay (Tox21).
# Where “and” joins values, the source holds several entries; their conditions need not be identical. Equal entries are not always repeated. Inconclusive results are not listed. A call without a number means that no potency is given here. Where a structure was tested more than once in an assay, its records may differ in their call. Calls of active or inactive are those of the source. Calls follow the shape of the dose curve; as a rule, active = well fitted cell-killing curve with a large enough effect in the repeat runs; inconclusive = weak or mixed curves; inactive = no such curve, though single readings can be large or run the other way.
# Test: qHTS assay to identify small molecule agonists of the peroxisome proliferator-activated receptor delta (PPARd) signaling pathway - cell viability counter screen (AID 743211); also: nearly all actives have a fitted effect of over 55% in size
# Settings: PPARd-bla HEK293H viability, CellTiter-Glo luminescence, 17 h; series mostly up to 62.6 µM; activity change, negative = cytotoxicity: at the top concentration
# Text: U.S. Tox21 Program National Center for Advancing Translational Sciences [NCATS] NIH Chemical Genomics Center [NCGC] U.S. Environmental Protection Agency [EPA] National Institutes of Environmental Health Sciences [NIEHS] National Toxicology Program [NTP] U.S. Food and Drug Administration [FDA] Tox21 Assay Overview: The peroxisome proliferator-activated receptors (PPARs) are lipid-activated transcription factors of the nuclear receptor superfamily with three distinct subtypes namely PPAR alpha, PPAR delta (PPARd) and PPAR gamma. All these subtypes heterodimerizes with Retinoid X receptor (RXR) and have different physiological functions. […] To identify the compounds that activate PPAR-delta signaling, GeneBLAzer PPAR delta UAS-bla HEK293H cell line (Invitrogen, Carlsbad, CA, USA) containing a beta-lactamase reporter gene under the control of an Upstream Activator Sequence (UAS) was used to screen the Tox21 compound library. The cytotoxicity of the Tox21 compound library against the PPARd-bla cell line was tested in parallel by measuring the cell viability using CellTiter-Glo assay (Promega, Madison, WI) in the same wells.
# Tox21 Assay Protocol Summary: PPARd-bla cells were dispensed at 3000 cells/6uL/well in 1536-well black wall/clear bottom plates using a Multidrop Combi (Thermo Fisher Scientific, Waltham, MA) dispenser. After the assay plates were incubated at 37 C and 5% CO2 for 5 h, 23 nL of compounds dissolved in DMSO, positive controls or DMSO only was transferred to the assay plate by a Pintool station (Kalypsys, San Diego, CA). The assay plates were incubated at 37C for 17 h. After 1 uL of LiveBLAzerTM B/G FRET substrate was added using a Bioraptr Flying Reagent Dispenser (FRD) workstation (Beckman Coulter, Indianapolis, IN, USA), the plates were incubated at room temperature for 2 h, and fluorescence intensity was measured by an Envision plate reader (PerkinElmer, Shelton, CT). For cell viability readout that measures cytotoxicity, 3 ul/well of CellTiter-Glo reagent was added into the assay plates using a Bioraptr FRD. After 30 min incubation at room temperature, the luminescence intensity in the plates was measured using a ViewLux plate reader (PerkinElmer).
# Potency is read from the fitted curve at half-maximal effect.
Compound,Potency,"activity change, negative = cytotoxicity"
CCC[N+]1(C)CCCC1,inactive,–
O=c1nc(O)n(Cl)c(=O)n1Cl,inactive,–
O=C(O)c1nc(Cl)ccc1Cl,inactive,–
C[N+](C)(C)Cc1ccccc1,inactive,–
Cc1cc(Cl)ccc1OCC(=O)O,inactive,–
CC[n+]1ccccc1,inactive,–
O=S(=O)(O)O,inactive,–
O=C(O)c1ccccc1O,inactive,–
CCCC[n+]1cccc(C)c1,inactive,–
CCNc1nc(Cl)nc(NCC)n1,inactive,–
Oc1ccccc1-c1ccccc1,inactive,–
CCCCn1cc[n+](C)c1C,inactive,–
O=C(O)COc1ccc(Cl)cc1Cl,inactive,–
CCCC[N+]1(C)CCCCC1,inactive,–
C=CCOC(Cn1ccnc1)c1ccc(Cl)cc1Cl (stereo not given),49 µM (active) and inactive,–
CCCCCC[n+]1ccccc1,55.5 µM (active) and 55.3 µM (active) and inactive,–
O=c1[nH]c(=O)n(Cl)c(=O)n1Cl,inactive,–
CCC[N+]1(C)CCCCC1,inactive,–
CCCCCCCCCCCC(=O)O,inactive,–
O=C(O)CC(O)(CC(=O)O)C(=O)O,inactive,–

Compound,Potency,"activity change, negative = cytotoxicity"
COCC(=O)N(c1c(C)cccc1C)C(C)C(=O)OC (stereo not given),inactive,–
COP(=O)(OC)C(O)C(Cl)(Cl)Cl (stereo not given),inactive,–
O=[N+]([O-])O,inactive,–
CCCCCCCCn1cc[n+](C)c1,–,-1.68% (inactive)
COc1ccccc1N,inactive,–
CCCn1cc[n+](C)c1,inactive,–
O=[N+]([O-])c1ccccc1O,inactive,–
C[C@]12CCC(=O)C=C1CC[C@@H]1[C@@H]2CC[C@]2(C)C(=O)CC[C@@H]12,inactive,–
CCCCCCCCCCn1cc[n+](C)c1,4.41 µM (active) and 24.6 µM (active) and 35.6 µM (active),–
CCCC[n+]1ccccc1C,inactive,–
CN(C)[C@@H]1C(=O)C(C(N)=O)=C(O)[C@@]2(O)C(=O)C3=C(O)c4c(O)cccc4[C@@](C)(O)[C@H]3[C@H](O)[C@@H]12,inactive,–
CCOP(=S)(OCC)Oc1ccc2c(C)c(Cl)c(=O)oc2c1,inactive,–
CCCCn1cc[n+](C)c1,inactive,–
CNC,inactive,–
CC(Cl)(Cl)C(=O)O,inactive,–
CC[N+](CC)(CC)CC,inactive,–
Oc1cccc2cccnc12,414 nM (active) and 155 nM (active) and inactive,–
O=C(O)C(Cl)Cl,inactive,–
CCCCCCCCCCCCOS(=O)(=O)O,38.9 µM (active) and inactive,–
CCCCCCn1cc[n+](C)c1,inactive,–
